PubChem BioAssay AID2284118 (EPA ToxCast)
Active and inactive are the calls of the source. How the source made its calls: active means hit-call score of the fitted dose curve at least 0.9, where 1 is the maximum; inactive means score below 0.9.

target: human AMPKalpha1 CAMK Kinase, PRKAA1 (gene 5562) (UniProt Q13131); experiment: ERF_KP_ENZ_hPRKAA1: Eurofins (ERF) Enzymatic Radiometric [10 uM ATP] KinaseProfiler LeadHunter Assay for human AMPKalpha1 CAMK Kinase
Procedure: ERF_KP_ENZ_hPRKAA1 is a biochemical, single-readout assay that uses extracted gene-proteins in a cell-free assay. Measurements were taken 0.66 hour after chemical dosing in a 96-well plate. See AMPKalpha1 Human CAMK Kinase Enzymatic Radiometric Assay [10 uM ATP], KinaseProfiler.ERF_KP_ENZ_hPRKAA1 is an assay component calculated from the ERF_KP_ENZ_hPRKAA1 assay. It is designed to measure enzyme activity using a type of enzyme reporter as detected by scintillation counting with radiometry technology.Data from the assay component ERF_KP_ENZ_hPRKAA1 was analyzed at the assay endpoint, ERF_KP_ENZ_hPRKAA1, in the positive analysis fitting direction relative to DMSO as the negative control and baseline of activity. Using a type of enzyme reporter, loss-of-signal activity can be used to understand changes in enzymatic activity as they relate to gene PRKAA1. To generalize the intended target to other relatable targets, this assay endpoint is annotated to the kinase intended target family, where the subfamily is serine/threonine kinase.
AMPK (a1, b1, g1) (h) is incubated with 8 mM MOPS pH 7.0, 0.2 mM EDTA, 200 uM AMP, 100 uM […], 10 mM MgAcetate and [gamma-33P]-ATP (specific activity and concentration as required). The reaction is initiated by the addition of the Mg/ATP mix. […]

Sequence of human AMPKalpha1 CAMK Kinase, PRKAA1 (gene 5562) (Q13131 whole entry, looked up): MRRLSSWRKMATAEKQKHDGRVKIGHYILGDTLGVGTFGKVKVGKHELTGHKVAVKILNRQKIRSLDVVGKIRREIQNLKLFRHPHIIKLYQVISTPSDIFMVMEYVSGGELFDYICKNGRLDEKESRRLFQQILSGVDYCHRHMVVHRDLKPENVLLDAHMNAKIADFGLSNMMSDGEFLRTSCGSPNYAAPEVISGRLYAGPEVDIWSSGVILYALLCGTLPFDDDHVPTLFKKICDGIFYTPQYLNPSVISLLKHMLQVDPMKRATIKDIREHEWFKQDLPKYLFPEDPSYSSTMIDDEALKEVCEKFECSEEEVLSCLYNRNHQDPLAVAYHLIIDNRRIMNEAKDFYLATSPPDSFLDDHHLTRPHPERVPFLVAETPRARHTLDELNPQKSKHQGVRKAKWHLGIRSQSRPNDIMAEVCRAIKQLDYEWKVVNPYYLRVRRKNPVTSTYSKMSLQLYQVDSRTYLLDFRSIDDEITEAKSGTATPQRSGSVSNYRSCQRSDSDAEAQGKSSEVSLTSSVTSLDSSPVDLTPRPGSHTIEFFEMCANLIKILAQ

Row | Compound | AC50
1 | O=C(/C=C/c1ccc(O)cc1)CC(=O)/C=C/c1ccc(O)cc1 | 0.298 nM (active)
